# Test results taken from PubChem BioAssay (NCATS).
# Several values for one entry are separate records, joined by “and”; a condition that tells them apart may be missing. Identical values can stand only once. Records with an inconclusive call do not appear. Activity calls are given as the source filed them. Unless noted, calls come from the whole dose curve; as a rule, active = well fitted curve in the direction sought with a large enough effect; inconclusive = small, poorly fitted or top-dose-only effect, or another doubt; inactive = no such curve, though single readings can be large; an effect the other way counts as inactive or inconclusive.
# Assays:
# [1] = qHTS Assay for Lipid Storage Modulators (AID 1519; calls by dose curve); details: Drosophila S3 cells, BODIPY lipid droplet/cell ratio, laser cytometry, cells loaded with oleic acid
# In short: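 Cells seeded at 5,000 per well were treated with compounds over a concentration series and loaded with oleic acid (400 uM, as added). Lipid droplet fluorescence (488 nm excitation, 500-530 nm channel) was read by laser-scanning cytometry and normalized to 20 uM Triacsin C.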
# [2] = target: Cytochrome P450 1A2 (Homo sapiens) (UniProt P05177); assay: p450-cyp1a2 (AID 410; calls by dose curve; note: potency is the fitted concentration of half-maximal effect)
# In short: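 Luminescent readout of luciferin formed from Luciferin-ME by human CYP1A2; data normalized against complete inhibition by 57 uM furafylline. Enzyme 20nM, substrate 100uM at Km, 100mM KPO4 buffer, 60 min reaction at room temperature.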
# [3] = target: Glucocorticoid receptor (Homo sapiens) (UniProt P04150); assay: GR-GFP Redistribution (AID 450;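 active = compounds whose dose series gives a full or clear partial fitted curve of increased nuclear translocation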; note: potency is the fitted concentration of half-maximal effect); details: U2OS GR-GFP nuclear translocation, laser cytometry, 2 h
# Glucocorticoid receptor (Homo sapiens), sequence (P04150 whole entry, looked up, the tested form may be a part): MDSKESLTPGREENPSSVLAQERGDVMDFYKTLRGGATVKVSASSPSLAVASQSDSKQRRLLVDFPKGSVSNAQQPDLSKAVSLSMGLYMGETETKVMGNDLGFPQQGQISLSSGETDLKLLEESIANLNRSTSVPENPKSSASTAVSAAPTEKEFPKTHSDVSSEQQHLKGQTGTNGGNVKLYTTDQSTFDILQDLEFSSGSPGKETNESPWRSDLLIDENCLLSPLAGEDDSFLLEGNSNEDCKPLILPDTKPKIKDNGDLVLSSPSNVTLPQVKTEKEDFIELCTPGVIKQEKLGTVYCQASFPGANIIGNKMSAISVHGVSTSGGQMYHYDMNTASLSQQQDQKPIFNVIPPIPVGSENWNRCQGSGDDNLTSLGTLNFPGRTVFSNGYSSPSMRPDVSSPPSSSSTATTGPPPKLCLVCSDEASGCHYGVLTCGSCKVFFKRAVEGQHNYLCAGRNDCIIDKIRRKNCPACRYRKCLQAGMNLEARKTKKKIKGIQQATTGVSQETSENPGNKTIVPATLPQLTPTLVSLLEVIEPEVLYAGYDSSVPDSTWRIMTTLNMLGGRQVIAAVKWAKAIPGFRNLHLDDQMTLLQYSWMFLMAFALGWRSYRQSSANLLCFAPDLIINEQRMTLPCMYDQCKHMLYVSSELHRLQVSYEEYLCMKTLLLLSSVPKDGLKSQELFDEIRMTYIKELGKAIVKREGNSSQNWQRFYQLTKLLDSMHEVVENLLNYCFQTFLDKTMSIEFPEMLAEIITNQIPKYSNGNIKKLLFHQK
# [4] = target: Glucocorticoid receptor (Homo sapiens) (UniProt P04150); assay: GR-EFC Redistribution (AID 451; calls by dose curve; note: potency is the fitted concentration of half-maximal effect); details: CHO-K1 GR-EFC translocation, beta-gal luminescence, 2 h
# In short: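 CHO-K1 cells stably expressing nuclear-localized β-gal enzyme acceptor and GR fused C-terminally to the enzyme donor fragment; ligand-driven nuclear translocation restores β-gal by complementation. Compounds titrated up to 46 uM final, 2 h at 37 °C; luminescence read.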
# [5] = target: Mitogen-activated protein kinase 10 (Mus musculus) (UniProt Q61831); assay: JNK3 AlphaScreen Assay (AID 530; active = well fitted curve in either direction with a large enough effect, not every such curve was filed as active;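 note: kinase came from lysate of stimulated human HepG2 cells; signal reports phosphorylation of biotinylated GST-cJun 1-79 at Ser73 with 10 µM ATP; % is set by controls: 0 for no effect and ±100 for the full control effect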)
# In short: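 Inhibitors reduce antibody binding to phosphorylated biotin-cJun, lowering AlphaScreen luminescence. Lysates from HepG2 cells pre-activated by IL-1beta plus TNF-alpha supplied JNK3; compounds were titrated.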
# [6] = target: 3',5'-cyclic-AMP phosphodiesterase 4B (Homo sapiens) (UniProt Q07343); assay: qHTS Assay for Inhibitors of PDE-IV (AID 607; active = well fitted activation curve with a large enough effect in the main read-out, with a control signal flat, not every such curve was filed as active; note: % of control where 0% means no effect)
# 3',5'-cyclic-AMP phosphodiesterase 4B (Homo sapiens), sequence (Q07343 whole entry, looked up): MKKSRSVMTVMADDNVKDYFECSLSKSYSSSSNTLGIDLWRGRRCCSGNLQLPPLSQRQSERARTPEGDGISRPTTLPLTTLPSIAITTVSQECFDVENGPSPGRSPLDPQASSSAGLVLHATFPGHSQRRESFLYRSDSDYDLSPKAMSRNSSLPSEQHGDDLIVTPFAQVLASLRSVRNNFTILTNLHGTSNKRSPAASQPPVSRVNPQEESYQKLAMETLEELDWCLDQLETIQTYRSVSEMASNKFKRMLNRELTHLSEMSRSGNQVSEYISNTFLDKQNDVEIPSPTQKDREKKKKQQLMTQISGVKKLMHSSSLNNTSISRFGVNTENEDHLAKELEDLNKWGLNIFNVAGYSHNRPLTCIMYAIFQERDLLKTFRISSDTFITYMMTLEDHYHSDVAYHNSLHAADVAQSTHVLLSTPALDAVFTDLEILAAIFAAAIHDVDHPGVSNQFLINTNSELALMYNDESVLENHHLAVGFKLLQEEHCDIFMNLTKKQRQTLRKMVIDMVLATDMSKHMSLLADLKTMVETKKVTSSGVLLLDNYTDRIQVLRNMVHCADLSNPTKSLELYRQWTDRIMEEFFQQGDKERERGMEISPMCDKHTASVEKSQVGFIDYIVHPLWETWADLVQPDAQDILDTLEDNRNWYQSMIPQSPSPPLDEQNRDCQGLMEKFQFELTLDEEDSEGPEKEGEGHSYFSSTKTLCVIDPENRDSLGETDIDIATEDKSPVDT
# In short: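 The readout is membrane depolarisation from a cAMP-sensing CNG channel, detected with a potential dye at ex 535/em 590. Cells were HEK293-derived (endogenous PDE-IV) at 1000 cells/well, titrated up to 22.9 uM final.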
# [7] = target: Cytochrome P450 3A4 (Homo sapiens) (UniProt P08684); assay: qHTS Assay for Activators of Cytochrome P450 3A4 (AID 885); note: nearly all actives have a fitted effect of over 65% in size
# Cytochrome P450 3A4 (Homo sapiens), sequence (P08684 whole entry, looked up): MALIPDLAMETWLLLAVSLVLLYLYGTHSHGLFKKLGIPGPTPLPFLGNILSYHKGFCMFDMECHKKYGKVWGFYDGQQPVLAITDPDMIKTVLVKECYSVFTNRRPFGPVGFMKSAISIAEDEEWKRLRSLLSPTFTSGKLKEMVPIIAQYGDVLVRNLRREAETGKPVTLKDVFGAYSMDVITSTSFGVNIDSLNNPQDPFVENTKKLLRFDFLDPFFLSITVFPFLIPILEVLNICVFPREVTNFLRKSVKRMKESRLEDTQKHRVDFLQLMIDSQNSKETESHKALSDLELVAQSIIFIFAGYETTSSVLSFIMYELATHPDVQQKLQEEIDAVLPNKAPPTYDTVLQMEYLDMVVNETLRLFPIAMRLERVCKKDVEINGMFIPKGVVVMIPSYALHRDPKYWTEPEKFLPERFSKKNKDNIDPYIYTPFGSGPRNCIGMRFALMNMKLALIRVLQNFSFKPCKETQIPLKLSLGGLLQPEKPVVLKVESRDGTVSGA
# In short: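 Steps: enzyme/substrate mix dispensed; compound added, 10 min RT; NADPH regeneration solution added, 60 min RT; luciferin detection buffer stops reaction; 20 min later luminescence measured.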
# [8] = Primary qHTS for small molecule stabilizers of the endoplasmic reticulum resident proteome: Secreted ER Calcium Modulated Protein (SERCaMP) assay (AID 1508630); note: % is set by controls: 0 for no effect and ±100 for the full control effect
# In short: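 GLuc-SERCaMP-expressing SH-SY5Y cells, pretreated 16 h with compound, are challenged with thapsigargin to empty ER calcium stores; after 4 h, coelenterazine is added directly to the medium and luminescence is imaged.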
# [9] = AP1 Signaling Pathway (AID 357; active = well fitted curve in either direction with a large enough effect, not every such curve was filed as active;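 note: ME-180 reporter cells stimulated with EGF at its EC50 level; % is set by controls: 0 for no effect and ±100 for the full control effect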)
# In short: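 Cells are seeded overnight, exposed to compound titrations and an EC50 level of EGF for 5 hours at 37 °C, then loaded with CCF4 dye for 2.5 hours. Beta-lactamase activity under the AP-1 element is read as a blue/green ratio.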
# [10] = Stat Signaling Pathway (AID 446; active = well fitted curve in either direction with a large enough effect, not every such curve was filed as active;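 note: ME-180 cervical cancer cells given 40 pM IL-6 alongside compound; SIE-controlled beta-lactamase reporter measured as 460/530 nm FRET emission ratio; % is set by controls: 0 for no effect and ±100 for the full control effect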)
# In short: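 Screening format detects activators and inhibitors alike: ME-180 SIE-bla cells stimulated at 40 pM IL-6 for 5 hrs with compound, then dual-emission beta-lactamase read at 405 nm excitation.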
# [11] = NFAT Signaling Pathway (AID 444; active = well fitted curve in either direction with a large enough effect, not every such curve was filed as active); details: Jurkat NFAT-bla M1, carbachol, beta-lactamase ratio, 5 h; at 17.2 µM (top of the series)
# In short: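 Jurkat cells carrying an NFAT-driven β-lactamase reporter and co-transfected muscarinic M1 receptor were treated with compound plus carbachol (1 uM final, an EC50 level) for 5 h at 37 °C. CCF4 loading followed for 1 h at RT; 460/530 nm ratio gave %activity.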
# [12] = target: DNA repair nuclease/redox regulator APEX1 (Homo sapiens) (UniProt P27695); assay: qHTS Validation Assay for Inhibitors of the Human Apurinic/apyrimidinic Endonuclease 1 (APE1) (AID 1705)
# DNA repair nuclease/redox regulator APEX1 (Homo sapiens), sequence (P27695 whole entry, looked up): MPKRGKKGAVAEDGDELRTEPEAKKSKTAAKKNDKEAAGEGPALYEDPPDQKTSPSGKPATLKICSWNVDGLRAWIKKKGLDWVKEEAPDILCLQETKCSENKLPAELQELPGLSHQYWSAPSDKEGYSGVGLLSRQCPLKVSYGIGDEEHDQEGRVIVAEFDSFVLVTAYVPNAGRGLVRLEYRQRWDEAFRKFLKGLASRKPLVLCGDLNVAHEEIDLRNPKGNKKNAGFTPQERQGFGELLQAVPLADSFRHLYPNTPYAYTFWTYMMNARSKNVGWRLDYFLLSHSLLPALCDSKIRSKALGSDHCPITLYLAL
# In short: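 Endonuclease activity of human APE1 is followed as dequenching when the enzyme incises a tetrahydrofuran abasic site in a short duplex labelled 5'-TAMRA/3'-BHQ-2 (50 nM final), after 15 min enzyme–compound preincubation at room temperature.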
# [13] = target: ATP-dependent DNA helicase Q1 (Homo sapiens) (UniProt P46063); assay: qHTS Validation Assay for Inhibitors of RecQ-Like Dna Helicase 1 (RECQ1) (AID 2353);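 note: plate controls were DMSO vehicle for no effect and enzyme-free control for full effect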
# ATP-dependent DNA helicase Q1 (Homo sapiens), sequence (P46063 whole entry, looked up): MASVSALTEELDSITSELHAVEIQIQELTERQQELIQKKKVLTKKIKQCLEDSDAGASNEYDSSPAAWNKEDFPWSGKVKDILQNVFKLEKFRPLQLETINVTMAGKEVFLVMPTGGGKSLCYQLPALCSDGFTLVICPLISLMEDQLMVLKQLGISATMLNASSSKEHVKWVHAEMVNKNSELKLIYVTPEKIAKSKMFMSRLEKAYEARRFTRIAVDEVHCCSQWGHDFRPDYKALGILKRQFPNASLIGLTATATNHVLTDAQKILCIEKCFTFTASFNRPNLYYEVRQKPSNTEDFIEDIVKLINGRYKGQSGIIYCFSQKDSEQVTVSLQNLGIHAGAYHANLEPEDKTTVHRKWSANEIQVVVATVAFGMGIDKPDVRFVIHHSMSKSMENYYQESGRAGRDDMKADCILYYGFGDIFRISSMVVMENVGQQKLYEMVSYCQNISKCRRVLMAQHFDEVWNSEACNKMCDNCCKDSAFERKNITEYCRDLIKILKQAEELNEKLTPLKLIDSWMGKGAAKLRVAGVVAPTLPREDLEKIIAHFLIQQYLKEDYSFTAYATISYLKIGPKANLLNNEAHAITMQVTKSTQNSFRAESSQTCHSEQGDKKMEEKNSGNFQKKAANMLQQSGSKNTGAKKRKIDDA
# In short: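 50 nM RECQ1T1 preincubated 15 min with compound in Tris pH 8.0 buffer with MgCl2, DTT, Tween-20 and 2.5 ug/ml poly(dI-dC); started with 200 nM TAMRA/BHQ-2 forked duplex and 2 mM ATP. Unwinding read as fluorescence (525/598 nm), two reads 2 h apart.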
# [14] = target: Voltage-gated inwardly rectifying potassium channel KCNH2 (Homo sapiens) (UniProt Q12809); assay: qHTS Assay for Small Molecule Inhibitors of the Human hERG Channel Activity (AID 588834);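 note: top concentration of the series differs between compounds; % is set by controls: 0 for no effect and ±100 for the full control effect; lower thallium flux fluorescence means stronger hERG block; nearly all actives have a fitted effect of over 50% in size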
# Voltage-gated inwardly rectifying potassium channel KCNH2 (Homo sapiens), sequence (Q12809 whole entry, looked up): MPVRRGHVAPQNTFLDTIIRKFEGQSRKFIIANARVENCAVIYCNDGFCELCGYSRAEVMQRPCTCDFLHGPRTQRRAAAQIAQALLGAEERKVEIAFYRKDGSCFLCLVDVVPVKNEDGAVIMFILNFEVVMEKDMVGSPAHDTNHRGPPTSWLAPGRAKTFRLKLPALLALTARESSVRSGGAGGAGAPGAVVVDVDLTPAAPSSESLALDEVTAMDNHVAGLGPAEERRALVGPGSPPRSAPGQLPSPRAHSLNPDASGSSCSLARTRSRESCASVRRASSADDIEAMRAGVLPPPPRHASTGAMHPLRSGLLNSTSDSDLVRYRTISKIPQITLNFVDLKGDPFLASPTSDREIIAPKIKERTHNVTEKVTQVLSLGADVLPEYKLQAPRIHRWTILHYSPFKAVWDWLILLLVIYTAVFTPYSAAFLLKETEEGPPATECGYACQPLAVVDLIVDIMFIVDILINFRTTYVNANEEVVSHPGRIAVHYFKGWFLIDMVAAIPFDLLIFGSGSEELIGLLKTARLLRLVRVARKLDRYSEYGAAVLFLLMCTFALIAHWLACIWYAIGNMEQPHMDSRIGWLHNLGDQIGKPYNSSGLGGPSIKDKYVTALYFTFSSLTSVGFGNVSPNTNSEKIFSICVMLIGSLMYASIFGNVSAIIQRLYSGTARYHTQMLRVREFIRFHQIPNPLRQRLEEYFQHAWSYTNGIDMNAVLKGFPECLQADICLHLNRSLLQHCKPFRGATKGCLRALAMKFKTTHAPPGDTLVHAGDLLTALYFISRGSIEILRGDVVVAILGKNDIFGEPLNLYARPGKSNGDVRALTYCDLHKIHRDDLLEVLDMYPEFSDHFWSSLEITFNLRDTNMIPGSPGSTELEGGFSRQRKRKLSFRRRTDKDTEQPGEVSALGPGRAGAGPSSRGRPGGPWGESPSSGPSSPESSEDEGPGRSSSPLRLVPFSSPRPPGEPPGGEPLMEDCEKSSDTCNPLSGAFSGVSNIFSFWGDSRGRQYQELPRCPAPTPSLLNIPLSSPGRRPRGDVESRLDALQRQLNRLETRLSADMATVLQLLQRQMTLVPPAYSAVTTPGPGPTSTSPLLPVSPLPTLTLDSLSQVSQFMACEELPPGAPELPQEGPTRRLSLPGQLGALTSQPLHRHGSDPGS
# In short: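 Measured: FluxOR fluorescence after thallium stimulation in U2OS cells transduced with hERG by baculovirus. Compounds pre-incubated around 10 min; medium Opti-MEM with 2% FCS. AC50 from Hill equation.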
# [15] = target: Cytochrome P450 3A4 (Homo sapiens) (UniProt P08684); assay: qHTS Assay for Inhibitors and Substrates of Cytochrome P450 3A4 (AID 884); note: nearly all actives have a fitted effect of over 50% in size; note: potency is the fitted concentration of half-maximal effect
# In short: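 20 nM human CYP3A4 with 25 uM Luciferin-PPXE (at KM) in 200 mM KPO4, preincubated 10 min with compound; NADPH regeneration started a 60 min RT reaction. Luciferin detected by luminescence, normalized to 57 uM ketoconazole as full inhibition.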
# [16] = Confirmation and Secondary Assay for Modulators of Hemoglobin Beta Chain Splicing at IVS2 654 locus (AID 910);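 note: per-well total GFP intensity by laser scanning cytometry after 2-day treatment; % of control where 0% means no effect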
# In short: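 HeLa cells stably carrying EGFP interrupted by mutant beta-globin IVS2-654 intron (CMV-driven) were treated with compound for 2 days at 37C; corrected splicing was scored as total peak GFP intensity per well (488 nm excitation, 500-520 nm emission).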
# [17] = target: Ubiquitin carboxyl-terminal hydrolase 1 (Homo sapiens) (UniProt O94782); assay: Inhibitors of USP1/UAF1: Pilot qHTS (AID 504865); note: nearly all actives have a fitted effect of over 35% in size; note: potency is the fitted concentration of half-maximal effect
# Ubiquitin carboxyl-terminal hydrolase 1 (Homo sapiens), sequence (O94782 whole entry, looked up): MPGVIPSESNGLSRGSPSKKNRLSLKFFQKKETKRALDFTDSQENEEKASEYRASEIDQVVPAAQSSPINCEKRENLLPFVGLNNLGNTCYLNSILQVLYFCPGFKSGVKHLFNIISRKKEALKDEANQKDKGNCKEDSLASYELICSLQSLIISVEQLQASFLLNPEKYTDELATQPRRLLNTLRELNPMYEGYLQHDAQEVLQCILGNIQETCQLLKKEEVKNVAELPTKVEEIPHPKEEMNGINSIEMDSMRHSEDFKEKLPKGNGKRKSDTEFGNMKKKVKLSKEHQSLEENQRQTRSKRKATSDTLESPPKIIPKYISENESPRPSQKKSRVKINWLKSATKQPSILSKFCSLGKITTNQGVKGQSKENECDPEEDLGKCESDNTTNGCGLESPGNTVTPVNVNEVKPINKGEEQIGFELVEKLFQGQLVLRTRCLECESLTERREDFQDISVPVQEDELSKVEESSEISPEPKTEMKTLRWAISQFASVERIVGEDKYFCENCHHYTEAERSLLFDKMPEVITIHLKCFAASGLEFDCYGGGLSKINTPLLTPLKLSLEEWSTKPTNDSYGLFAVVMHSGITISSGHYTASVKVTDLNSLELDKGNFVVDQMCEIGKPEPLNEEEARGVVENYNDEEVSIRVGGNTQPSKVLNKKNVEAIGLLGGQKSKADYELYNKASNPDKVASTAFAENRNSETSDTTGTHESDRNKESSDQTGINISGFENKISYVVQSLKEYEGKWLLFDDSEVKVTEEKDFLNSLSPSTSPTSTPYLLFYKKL
# In short: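 Kinetic fluorescence assay: 1nM USP1/UAF1, 15 min compound preincubation, then 150nM Ub-Rho; 480/540 nm.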
# [18] = Confirmation and Secondary Assay for Modulators of Hemoglobin Beta Chain Splicing at IVS2 705 locus (AID 930);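 note: HeLa cells stably expressing the EGFP-705 splicing reporter; GFP fluorescence per well restored by corrected splicing of the IVS2-705 intron in EGFP; % of control where 0% means no effect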
# In short: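 Fluorescence gain (488 nm laser, 500-520 nm PMT) reflects restored correct splicing of a mutant IVS2-705 intron inside EGFP in stably transfected HeLa cells after 2-day compound treatment.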
# [19] = measured here: cell count channel max response
# [20] = measured here: lipid channel max response
compound,measurement,setting,value
CC(CCC(=O)O)C1CCC2C3C(=O)CC4CC(=O)CC[C@@]4(C)C3CC(=O)[C@]12C (stereo partly specified),"activity change, negative = inhibition",[1]; at 57.5 µM (top of the series),1.06% (inactive)
same,max response,[1]; [19],16%
same,max response,[1]; [20],21.9%
Cc1nnc2ccc(-c3cccc(C(F)(F)F)c3)nn12,Potency,[2],0.0794 µM (active)
same,Potency,[3],> 46 µM (inactive)
same,Potency,[4],> 46 µM (inactive)
same,outcome,[5],inactive
same,Potency,[6],inactive
same,Potency,[7],inactive
same,outcome,[8],inactive
CN1CCCC2(CCN(C(=O)Oc3ccccc3)CC2)C1,outcome,[9],inactive
same,outcome,[10],inactive
same,Potency,[4],> 46 µM (inactive)
same,outcome,[5],inactive
same,Potency,[6],inactive
same,outcome,[8],inactive
NC(N)=N/N=C\c1c(Cl)cccc1Cl,"activity change, negative = inhibition",[1]; at 57.5 µM (top of the series),6.25% (inactive)
same,max response,[1]; [19],12.3%
same,max response,[1]; [20],22.6%
C#CCN(C)C(C)Cc1ccccc1 (stereo unspecified),outcome,[9],inactive
same,"activity change, negative = inhibition",[11],-4.45% (inactive)
same,outcome,[10],inactive
same,"activity change, negative = inhibition",[1]; at 57.5 µM (top of the series),2.75% (inactive)
same,max response,[1]; [19],64.3%
same,max response,[1]; [20],65.5%
same,Potency,[12],inactive
same,outcome,[13],inactive
same,Potency,[14],inactive
O=C(Oc1ccccc1)N1CCC[C@@]2(CCN(Cc3ccccc3)C2)C1,outcome,[9],inactive
same,outcome,[10],inactive
same,Potency,[4],> 46 µM (inactive)
same,outcome,[5],inactive
same,Potency,[6],inactive
same,Potency,[7],inactive
same,outcome,[8],inactive
CCCN(C/C=C\I)[C@@H]1CCc2ccc(O)cc2C1,Potency,[4],> 46 µM (inactive)
same,outcome,[8],inactive
CC1=NCCc2c1[nH]c1cc(O)ccc21,"activity change, negative = inhibition",[11],-14.7% (inactive)
same,outcome,[10],inactive
same,Potency,[3],> 20.6 µM (inactive) and > 46 µM (inactive)
same,Potency,[4],> 20.6 µM (inactive) and > 46 µM (inactive)
same,outcome,[5],inactive
same,Potency,[6],inactive
same,Potency,[15],inactive
same,Potency,[7],inactive
same,Potency,[16],inactive
same,"activity change, negative = inhibition",[1]; at 25.7 µM (top of the series),1.71% (inactive)
same,"activity change, negative = inhibition",[1]; at 57.5 µM (top of the series),18.3% (inactive)
same,max response,[1]; [19],2% and 2.42%
same,max response,[1]; [20],2.85% and 18.5%
same,Potency,[17],inactive
O=C(Nc1ccccc1)N1CCCC2(CCN(C(=O)Oc3ccccc3)CC2)C1,outcome,[9],inactive
same,outcome,[10],inactive
same,Potency,[4],> 46 µM (inactive)
same,Potency,[6],inactive
same,Potency,[7],inactive
same,outcome,[8],inactive
CCCN1CCc2cccc3c2C1Cc1ccc(O)c(O)c1-3 (stereo unspecified),"activity change, negative = inhibition",[1]; at 57.5 µM (top of the series),1.73% (inactive)
same,max response,[1]; [19],-26.8%
same,max response,[1]; [20],-25.9%
same,Potency,[12],inactive
same,outcome,[13],inactive
O=C1C=CC(=O)c2c(O)cccc21,Potency,[7],inactive
same,Potency,[16],inactive
same,Potency,[18],inactive
same,"activity change, negative = inhibition",[1]; at 57.5 µM (top of the series),10.3% (inactive)
same,max response,[1]; [19],-12.3%
same,max response,[1]; [20],-1.73%
same,Potency,[17],8.91 µM (active)
CCC1CN2CCc3cc(OC)c(OC)cc3C2CC1CC1NCCc2cc(OC)c(OC)cc21 (stereo unspecified),"activity change, negative = inhibition",[1]; at 57.5 µM (top of the series),7.1% (inactive)
same,max response,[1]; [19],-0.174%
same,max response,[1]; [20],8%
COc1ccc2cc1Oc1ccc(cc1)CC1c3cc(c(OC)cc3CCN1C)Oc1c(OC)c(OC)cc3c1C(C2)N(C)CC3 (stereo unspecified),"activity change, negative = inhibition",[1]; at 57.5 µM (top of the series),6.58% (inactive)
same,max response,[1]; [19],-1.03%
same,max response,[1]; [20],6.79%
CC(C)C[C@H]1C(=O)N2CCCC2[C@]2(O)O[C@](NC(=O)[C@@H]3C=C4c5cccc6[nH]c(Br)c(c56)C[C@H]4N(C)C3)(C(C)C)C(=O)N12 (stereo partly specified),"activity change, negative = inhibition",[1]; at 57.5 µM (top of the series),-0.407% (inactive)
same,max response,[1]; [19],-32%
same,max response,[1]; [20],-33.2%
ClC1=C(Cl)C2(Cl)C3C4C=CC(C4)C3C1(Cl)C2(Cl)Cl (stereo unspecified),outcome,[5],inactive
same,Potency,[15],3.16 µM (active)
same,Potency,[7],inactive
same,Potency,[16],inactive
same,"activity change, negative = inhibition",[1]; at 57.5 µM (top of the series),4.06% (inactive)
same,max response,[1]; [19],9.06%
same,max response,[1]; [20],23.4%
same,Potency,[17],inactive
